# Results: PubChem BioAssay AID2578 (National Center for Advancing Translational Sciences (NCATS), 2010)
# A number with no mark means an inactive call. Calls follow the shape of the dose curve; as a rule, active = well fitted curve in the direction sought with a large enough effect; inactive = no such curve, though single readings can be large or run the other way.
# Molecular target: Alpha-galactosidase A (Homo sapiens) (UniProt P06280)
# Assay: qHTS Assay for Inhibitors and Activators of N370S glucocerebrosidase as a Potential Chaperone Treatment of Gaucher Disease: Alpha-Galactosidase Counterscreen
# Conditions: purified enzyme, 4-MU-alpha-Gal fluorescence, 20 min; series mostly up to 57.5 µM; activity change, negative = inhibition: at the top concentration
# Text: NIH Chemical Genomics Center [NCGC] NIH Molecular Libraries Probe Production Centers Network [MLPCN] MLPCN Grant: MH086442-01 Assay Submitter (PI): Wei Zheng Glucocerebrosidase (GC) catalyzes the hydrolysis of beta-glucocerebroside to glucose and ceramide in lysosomes. Mutations in the glucocerebrosidase gene result in Gaucher disease, an autosomal recessive lysosomal storage disorder. Many of the mutations encountered in patients with Gaucher disease are missense alterations that may cause misfolding, decreased stability and/or mistrafficking of this lysosomal protein. […] These inhibitors include iminosugar analogs and three non-iminosugar inhibitors identified from a previous HTS of 62,000 compounds with the wild type recombinant enzyme. However, the enhancement of enzyme activity by the chaperone action of an enzyme inhibitor must be balanced against the direct inhibition of the enzyme. An enzyme activator could also function as a chaperone by binding to the enzyme and helping to correct its misfolding and mistrafficking. While activators for GC have not yet been identified, they may have better therapeutic potential than inhibitors. Therefore the discovery and development of chemical activators may provide a new strategy for the chaperone therapy. To characterize compound selectivity, selected hits from the primary screen were screened against purified alpha-galactosidase, a related sugar hydrolase. Alpha-galactosidase is a homodimeric glycoprotein that hydrolyzes the terminal alpha-galactosyl moieties from glycolipids and glycoproteins.
# NCGC Assay Protocol Summary: This is a fluorogenic enzyme assay with 4-Methylumbelliferyl alpha-D-galactopyranoside as the substrate and human […] as the enzyme preparation. Upon the hydrolysis of this fluorogenic substrate, the resulting product, […]. 4-Methyllumbelliferone, can be excited at 365 nm and emits at 440 nm. This fluorescence which can be detected by a standard fluorescence plate reader. Data were normalized to the controls for basal activity (without enzyme) and 100% activity (with enzyme). In the AC50 values were determined from concentration-response data modeled with the standard Hill equation. Assay buffer: 50 mM citric acid (titrated with potassium phosphate to pH 4.5), 0.005% Tween-20, pH 4.5. (pH 4.5 is an optimal condition for this enzyme assay) 1536-well assay protocol for the human alpha-galactosidase: (1) Add 2 ul/well of enzyme (12 nM final) (2) Add 23 nL compounds in DMSO solution. The final titration was 0.7 nM to 77 uM. (3) Add 1 ul of substrate ([…]) (4) Incubate at room temperature for 20 min. (5) Add 2 ul stop solution (1M NaOH and 1M Glycine mixture, pH 10) (6) Detect the assay plate in a ViewLux plate reader (PerkinElmer) with Ex=365 nm and Em=440nm. Keywords: MLSMR, MLPCN, NIH Roadmap, qHTS, NCGC, : Alpha-galactosidase, Fabry Disease, pharmacological chaperone, chaperone therapy
# Sequence of Alpha-galactosidase A (Homo sapiens) (P06280 whole entry, looked up): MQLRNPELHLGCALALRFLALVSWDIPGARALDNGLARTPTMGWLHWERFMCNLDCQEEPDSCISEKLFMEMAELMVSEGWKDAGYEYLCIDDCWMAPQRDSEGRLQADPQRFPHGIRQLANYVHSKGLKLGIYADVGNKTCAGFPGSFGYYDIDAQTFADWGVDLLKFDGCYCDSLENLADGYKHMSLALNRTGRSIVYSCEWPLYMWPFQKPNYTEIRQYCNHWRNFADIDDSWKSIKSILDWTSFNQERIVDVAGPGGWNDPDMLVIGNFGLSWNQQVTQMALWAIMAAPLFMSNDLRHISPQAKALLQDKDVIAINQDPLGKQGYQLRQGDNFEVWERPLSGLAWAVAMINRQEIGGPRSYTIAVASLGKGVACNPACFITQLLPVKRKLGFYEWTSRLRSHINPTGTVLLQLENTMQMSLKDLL
row,Structure (SMILES),"activity change, negative = inhibition"
1,O=[N+]([O-])c1ccc(S(=O)(=O)N2CCN(c3nc(-c4ccccc4)nc4ccccc34)CC2)cc1,-5.35%
2,CC(C)(C)c1ccc(S(=O)(=O)N2CCN(c3nc(-c4cccs4)nc4ccccc34)CC2)cc1,-12.9%
3,O=S(=O)(c1ccc(C(F)(F)F)cc1)N1CCN(c2nc(-c3cccs3)nc3ccccc23)CC1,-9.68%
4,O=S(=O)(c1ccc(F)cc1)N1CCN(c2nc(-c3cccc(Br)c3)nc3ccccc23)CC1,-5.82%
5,CCOc1ccc(S(=O)(=O)N2CCN(c3nc(-c4ccccc4)nc4ccccc34)CC2)cc1OCC,-8.78%
6,COc1ccc(S(=O)(=O)N2CCN(c3nc(-c4ccccc4)nc4ccccc34)CC2)cc1,-3.17%
7,O=S(=O)(c1ccc2c(c1)OCCO2)N1CCN(c2nc(-c3ccccc3)nc3ccccc23)CC1,-12.6%
8,O=[N+]([O-])c1ccccc1S(=O)(=O)N1CCN(c2nc(-c3cccs3)nc3ccccc23)CC1,-7.26%
9,O=S(=O)(c1ccc(OC(F)(F)F)cc1)N1CCN(c2nc(-c3ccccc3)nc3ccccc23)CC1,-4.05%
10,O=S(=O)(c1ccc(F)cc1)N1CCN(c2nc(-c3ccccc3)nc3cc(Cl)ccc23)CC1,-14%
11,NS(=O)(=O)c1ccc(S(=O)(=O)N2CCN(c3nc(-c4ccccc4)nc4ccccc34)CC2)cc1,-14.3%
12,CC(C)(C)c1ccc(S(=O)(=O)N2CCN(c3nc(-c4ccccc4)nc4ccccc34)CC2)cc1,-7.91%
13,O=S(=O)(c1ccc2c(c1)OCCO2)N1CCN(c2nc(-c3cccs3)nc3ccccc23)CC1,-4.11%
14,O=S(=O)(c1ccc(Br)cc1)N1CCN(c2nc(-c3cccs3)nc3ccccc23)CC1,-8.57%
15,O=S(=O)(c1ccccc1F)N1CCN(c2nc(-c3cccs3)nc3ccccc23)CC1,-14.7%
16,O=S(=O)(c1ccccc1Br)N1CCN(c2nc(-c3ccccc3)nc3ccccc23)CC1,-29.7%
17,O=S(=O)(c1ccc2ccccc2c1)N1CCN(c2nc(-c3ccccc3)nc3ccccc23)CC1,-6.14%
18,O=S(=O)(c1ccc(F)cc1)N1CCN(c2nc(-c3cccs3)nc3ccccc23)CC1,-9.22%
19,CCOC(=O)c1ccc(S(=O)(=O)N2CCN(c3nc(-c4ccccc4)nc4ccccc34)CC2)cc1,-7.72%
20,S=C(NCCCc1cnc[nH]1)NCCCN(Cc1ccc(Cl)c(Cl)c1)c1ccc(Br)cn1,-6.2%
21,Cc1ccc(S(=O)(=O)N2CCN(c3nc(-c4ccc(F)cc4)nc4cc(Cl)ccc34)CC2)cc1,-11.1%
22,O=[N+]([O-])c1ccccc1S(=O)(=O)N1CCN(c2nc(-c3ccccc3)nc3ccccc23)CC1,-2.94%
23,O=S(=O)(c1ccc2c(c1)CCCC2)N1CCN(c2nc(-c3cccs3)nc3ccccc23)CC1,-4.94%
24,O=S(=O)(c1ccc(Br)cc1)N1CCN(c2nc(-c3ccccc3)nc3ccccc23)CC1,-12.8%
25,O=[N+]([O-])c1cccc(S(=O)(=O)N2CCN(c3nc(-c4cccs4)nc4ccccc34)CC2)c1,-1.82%
26,O=S(=O)(c1cccc(C(F)(F)F)c1)N1CCN(c2nc(-c3cccs3)nc3ccccc23)CC1,-4.24%
27,O=S(=O)(c1ccc(Cl)cc1)N1CCN(c2nc(-c3ccc(Cl)cc3)nc3ccccc23)CC1,-12.3%
28,COc1ccc(S(=O)(=O)N2CCN(c3nc(-c4cccs4)nc4ccccc34)CC2)cc1OC,-9.79%
29,O=S(=O)(c1ccccc1C(F)(F)F)N1CCN(c2nc(-c3cccs3)nc3ccccc23)CC1,-3.95%
30,CC(=O)c1ccc(S(=O)(=O)N2CCN(c3nc(-c4cccs4)nc4ccccc34)CC2)cc1,-7.55%
